# Lassa entry inh – Lassa virus entry inhibition; 300,000 compounds, 1.2% hits; Lassa virus pseudotype entry inhibition, cell reporter; Potency, µM (top dose mostly 37.9 µM), for the others: at the highest dose activity change, negative = inhibition, usual class: inhibitors; calls by dose curve; tested in HEK293 cells; further: potency means the concentration at half of the fitted maximal effect; nearly all actives have a fitted effect of over 50% in size
# FMDV inh – antivirals against foot and mouth disease virus; FMDV antiviral cell-based qHTS; 410,000 compounds, 1.2% hits; Potency, µM (doses to about 57.9 µM), for the others: at the top dose activity change, negative = inhibition, most hits filed as inhibitors; AID 1159524; calls by dose curve; tested in HEK293T cells; further: read-out not given here; potency means the concentration at half of the fitted maximal effect; nearly all actives have a fitted effect of over 45% in size
# Marburg entry inh – blocks Marburg virus binding to or entry into cells. Marburg virus pseudotyped entry inhibition, cell reporter. Potency, µM (series often up to 37.8 µM), inactives show top-dose activity change, negative = inhibition, hits mostly inhibitors. 300,000 compounds, 1.8% hits. AID 540276; calls by dose curve; tested in HEK293 cells; further: potency means the concentration at half of the fitted maximal effect
# VACV Venus inh – vaccinia inhibition (Venus reporter); 330,000 compounds, 0.46% hits; Potency, µM (doses to about 36.5 µM), inactives show at the top dose activity change, negative = inhibition, usual class: inhibitors; Vaccinia virus Venus reporter expression, fluorescence; AID 720580; calls by dose curve; tested in A549 cells; further: potency means the concentration at half of the fitted maximal effect; nearly all actives have a fitted effect of over 30% in size
# HCMV inh – inhibitors of human cytomegalovirus | 410,000 compounds, 4.5% hits | HFF cells, HCMV-luciferase reporter, 72 h; hits give low values | activity change, negative = inhibition, % at 57.5 µM; in the data active means activity change below about -60%; inconclusive means no clear call, values can overlap the other calls; inactive means above about -39%
#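 Screen run at 2 compound doses on HFFs infected with reporter HCMV, MOI 1 PFU/cell. Luciferase activity from cell lysates at 72 h post infection gave inhibition relative to buffer-only and Salinomycin wells.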
# VACV mCherry inh – inhibitors of vaccinia virus infection (mCherry reporter signal); AID 720579; 310,000 compounds, 0.63% hits; Vaccinia virus mCherry reporter infection, fluorescence; Potency, µM (highest dose often 36.5 µM), inactives show at the top dose activity change, negative = inhibition, most hits filed as inhibitors; calls by dose curve; tested in A549 cells; further: potency means the concentration at half of the fitted maximal effect; nearly all actives have a fitted effect of over 35% in size
# Numbers without * were called inactive; i = inactive; ? = inconclusive; . = not tested or not shown; + = active, no number; ! = not confirmed by another sample; [ ] = remark or other dose. Rows were chosen to be rich in hits. Some 6.5% of all compounds tested hit in one or more screens of this group. On the % scale 0 is the no-effect control and ±100 the full control effect.
SMILES,Lassa entry inh,FMDV inh,Marburg entry inh,VACV Venus inh,HCMV inh,VACV mCherry inh
CN(C)CCCN(C(=O)CCc1ccccc1)c1nc2ccc(Br)cc2s1,?,25.1µM*,?,?,0.0,?
COCCCNC(=O)c1ccc(Cn2c(=O)c3ccccc3n(Cc3cc(C)ccc3C)c2=O)cc1,-15.9%,-29.2%,?,.,18.7,.
O=C(C#Cc1ccccc1)Nc1cccc(F)c1,11.2µM*,32.8%,?,?,-104.2*,3.55µM*
COC(=O)C[C@@H]1OC[C@H](C)N1S(=O)(=O)c1ccc(C)cc1,.,-6.9%,.,-0.6%,9.1,1.1%
COc1ccc(CCn2c(=N)c(C(=O)NCC3CCCO3)cc3c(=O)n4ccccc4nc32)cc1 (stereo unspecified),.,-25.0%,.,.,-111.5*,.
COCCCNC(=O)c1ccc(Cn2c(=O)c3ccccc3n(Cc3ccccc3C)c2=O)cc1,-27.9%[46.1 µM],-2.7%,?,?,-95.5*!,?
CSc1nsc(SCc2cnc(C)nc2N)n1,-0.1%,-11.1%,6.3%,?,-7.6,22.4µM*
Cc1cccc(NC(=O)Nc2cccc(C#N)c2)n1,.,41.5%,.,-20.4%,-24.8,i
O=C(CCCN1C(=O)/C(=C/c2cccs2)SC1=S)Nc1cccc(O)c1,?,0.3%,?,?,-99.7*,i
CN(C)Cc1ccccc1OC(=O)N(C)C,0.9%,-19.8%,?,-11.5%,-1.6,.
CC(=O)N1CCc2c(sc3c2c(=O)n(CCc2ccccc2)c(=O)n3Cc2ccc(F)cc2)C1,.,?,?,-1.2%,-60.6*,-11.9%
O=C(NS(=O)(=O)Oc1ccc(Cl)cc1)OC[C@@H]1CCCN2CCCC[C@H]12,0.7%,-14.6%,2.2%,-4.6%,?,-9.5%
C=CCNC1=C(Cl)C(=O)c2ccccc2C1=O,?,-14.3%,?,12.6µM*,68.4,?
COc1ccc(C(=O)CN2CCN(c3cc(C)nc4ccccc34)CC2)cc1,.,?,.,.,-61.0*,.
O=C(O)CCc1ccc(-c2ccc(F)cc2)n1CC(=O)O,13.8%,-13.2%,0.2%,-13.8%,-28.6,.
COC(=O)C1=C(C)N(Cc2ccccc2)C(=NCCc2ccccn2)NC1c1cccc(F)c1 (stereo unspecified),.,.,-21.0%[14.2 µM],.,.,.
COc1ccc(NC(=O)C(C)(C)n2cc(NC(=O)c3ccc4ccccc4n3)cn2)cc1,.,.,.,.,67.1,.
O=C(Nc1cccc(S(=O)(=O)C(F)F)c1)c1ccc(S(=O)(=O)N2CCOCC2)cc1,-9.8%,?,?,-13.7%,6.6,5.2%
Cc1ccc(C(=O)Nc2ncc(C)s2)s1,5.01µM*,-10.1%,2.82µM*,-14.5%,1.0,-15.5%
CC(Sc1nc2ccccc2c(=O)n1C)C(=O)N(C)C1CCCCC1 (stereo unspecified),?,?,?,-23.7%,-78.7*,-9.9%
Cc1c(C(=O)NCc2cccnc2)oc2ccc(S(=O)(=O)N3CCCCC3)cc12,-5.3%,?,-6.5%,.,-83.2*,.
COc1ccc2[nH]c3c(c2c1)CCN(C(=O)c1cccc(Cl)c1)C3c1ccc(F)cc1 (stereo unspecified),?,-15.3%,1µM*,4.0%,-72.9*,?
CC(=O)Nc1ccccc1-c1nc2ccccc2n(Cc2cccc(Br)c2)c1=O,10.2%[46.1 µM],-23.7%,-20.9%[46.1 µM],-9.2%,5.1,-4.8%
CCOC(=O)C1=C(C)NC(C)=C(C(=O)OC)[C@H]1c1cccc([N+](=O)[O-])c1,.,-16.6%,-20.2%,-19.7%,.,24.9%
CCC(C)NC(=O)C1CCN(S(=O)(=O)c2cccnc2)CC1 (stereo unspecified),15.7%,-19.2%,-5.1%,12.9%,-75.9*,.
SMILES,Lassa entry inh,FMDV inh,Marburg entry inh,VACV Venus inh,HCMV inh,VACV mCherry inh
O=C(Cn1cc([N+](=O)[O-])ccc1=O)N1CCc2ccccc2C1,.,-4.6%,.,.,-13.2,.
COc1ccc2c(c1)Cc1sc(NC(=O)c3cccc(C)c3)nc1-2,-0.2%[46.1 µM],5.3%,8.3%[46.1 µM],-3.8%,-69.6*,-9.9%
CC1(C)Cc2c(sc3c2c(N)nc(=S)n3Cc2ccccc2)CO1,.,.,.,.,-31.0,.
COc1ccc(OC)c(C(c2nnnn2C2CCCC2)N2CCN(c3ccccc3)CC2)c1 (stereo unspecified),?,-5.4%,10µM*,-31.2%,-6.3,.
CCc1cccc(C)c1NC(=O)c1cc(S(=O)(=O)N2CCN(c3ccccc3)CC2)ccc1F,-11.3%[46.1 µM],?,.,-3.3%,-9.1,-18.5%
COc1ccc(Br)cc1CNC(=O)CN1C(=O)c2cccnc2Oc2ccc(C)cc21,?,-4.8%,.,?,+,i
Cc1cc(C(=O)N/N=C2\CC(=O)CC(C)(C)C2)c(C)n1-c1ccccc1,19.7%,0.0%,2.91µM*,.,?,.
Cc1cccc(C)c1OC(=O)Cc1ccccc1,-3.4%,-9.5%,4.4%[46.1 µM],8.2%,-39.1,i
Cc1ccc(S(=O)(=O)c2nnn3c2nc(NC(C)c2ccccc2)c2sccc23)cc1 (stereo unspecified),-6.3%[46.1 µM],-29.6%,.,-16.0%,-70.8*,-26.1%
CC(=O)c1c(C)[nH]c(C(=O)OCC(=O)Nc2ccc3[nH]c(=O)[nH]c3c2)c1C,16.7%,15.2%,2.1%[46.1 µM],-10.6%,63.6,i
O=[N+]([O-])c1ccc(O)c([N+](=O)[O-])c1,.,?,.,?,?,-2.6%
COc1ccc2[nH]cc(CCNc3ncncc3-c3ccccc3Cl)c2c1,.,35.5µM*,.,.,.,.
CC1(C)CC(=O)C=C(c2ccc(-c3ccccc3)cc2)C1,.,44.3%,.,-13.2%,45.6,-12.6%
COc1ccc(-n2c(C)nc3c(cnn3-c3ccc(Cl)cc3)c2=O)cc1,-8.0%,?,?,?,-76.8*,?
C[n+]1c2cc(N)ccc2cc2ccc(N)cc21 (tested in a mixture with another compound),.,-7.1%,.,?,.,.
COC(=O)c1ccc(NC(=O)c2c(NCc3ccc(OC)c(OC)c3)sc3c2CCCC3)cc1,-13.0%[46.1 µM],-1.3%,.,-20.0%,-66.8*,-7.1%
COc1ccc(C(=O)NCc2ccc(F)cc2)cc1S(=O)(=O)N1CCCC1,-14.9%,-1.4%,14.2%,-11.7%,-17.8,-2.6%
CC(=O)N=c1scc(-c2ccccc2)n1-c1cccc(O)c1,-25.8%[46.1 µM],-11.2%,?,?,-92.4*,-23.4%
Cc1ccc(/C=N/NC(=O)c2c[nH]c3ccccc23)s1,-18.3%,50.6%,?,?,-72.1*,?
CC1COC2=C1C(=O)C(=O)c1c2ccc2c1CCCC2(C)C (stereo unspecified),.,-8.6%,.,8.7%,.,-4.7%
CC[C@]1(c2ccccc2OC)ON(c2ccccc2C(F)(F)F)C1=O,.,22.4µM*,.,?,-28.9,-23.1%

# Screening results from PubChem.
